These results are taken from PubChem BioAssay AID1918990 (ICCB-Longwood Screening Facility, Harvard Medical School, 2023).

The whole screen tested about 29,000 compounds, of which about 85 (0.3%) were called active. The entries come from a sample that favours actives as a whole. A number with no mark means an inactive call.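 How the source made its calls: active means replicate mean overnight rise in green fluorescent reporter signal, 3 or more SD over negative controls; inactive means the rest.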 Square brackets hold non-standard residues; d marks the D form. Side chains are listed from the residue outwards. Peptide text beside a SMILES is read from it. * marks the point of attachment. X1 = CCC(C)C(N)C1=NC(C(=O)*)CS1; Orn = NCCC[CH](N)C(=O)O

This assay is described as follows: activators of Burkholderia fixLJ two-component system, primary screen, B. multivorans, GFP reporter (AID 1918990). Particulars: B. multivorans fixK-promoter GFP reporter, 18 h; stronger effect = higher value.
`O=C(CSc1ccncc1)NC1CCOCC1Oc1cccc(F)c1` (centres undefined): the z-score was -0.58.
In the case of `COc1cc(C2c3c(oc4ccccc4c3=O)C(=O)N2c2nc(C)c(C)s2)ccc1O` (centres undefined) it was -1.
With `COc1cccc(NC(=O)C2CCN(c3cc(C)nc4c(-c5ccc(Cl)cc5)c(C)nn34)CC2)c1`, the z-score is -0.45.
As for `COc1ccc(NC(=O)c2cnc(Nc3ccc(C)c(Cl)c3)c3ccccc23)cc1OC`, the figure is 0.07; as for `COC(=O)c1ccc(N2CCN(C(=O)c3csc(C)n3)CC2)cc1`, -0.55.
`O=C(c1ccc2c(c1)N(Cc1ccc(Cl)cc1)C(=O)c1ccccc1S2(=O)=O)N1CCCCC1`: the z-score is 0.84.
For `C=CCCC(=O)N1CCC[C@]2(C1)CN(C(=O)c1ccccc1CC)CCC2O` (some centres undefined), the z-score was -0.53.
`COc1ccc(C2=NC3(CCCCC3)N(CC(=O)Nc3ccc(C(C)C)cc3)C2=O)cc1`: the z-score was -0.47.
In the case of `Cn1c(=O)c2c(nc(SCC(=O)Nc3ccc(F)cc3)n2Cc2ccccc2)n(C)c1=O` it was -1.14; in that of `CCc1ccc(CN(Cc2ccco2)C(=O)c2ccccc2Cl)cc1`, 1.11.
Turning to `COc1ccc(C2=NC(c3ccncc3)=Nc3ccc(Br)cc3N2)cc1`, the z-score was -0.81.
Turning to `CCSC(C)C(=O)N1CCc2c(nc(-c3ccncc3)nc2N(C)C)C1` (centres undefined), the z-score was -1.6.
`COc1ccc(OC)c(-c2nc(CN3CCNC(=O)CC3)c(C)o2)c1`: the z-score is -1.03.
`Cc1c(NC(=O)c2cc(=O)c3ccccc3o2)c(=O)n(-c2ccccc2)n1C`: the z-score was -0.69.
As to `Cc1ccc(N2CC(C(=O)Nc3ccc(N(C)C)cc3)CC2=O)cc1Cl` (centres undefined), the z-score is 0.09.
As for `CN(Cc1ccccc1)C(=O)c1cc2c(=O)n(C)c3ccccc3c2s1`, the z-score was 0.14.
As for `CCOc1ccc(-c2cc3nc(C4CCN(C(=O)OC(C)(C)C)CC4)c(C(=O)Nc4cccc(CC)c4)cn3n2)cc1`, the z-score was -0.21.
As for `Cc1ccc(-c2nc(S(=O)(=O)c3ccc(C)cc3)c(N3CCCCCC3)o2)cc1`, the figure is -0.18; as for `COc1ccccc1CNC(=O)CCn1c(=O)c2ccccc2n(CC(=O)Nc2cccc(Cl)c2)c1=O`, 0.27; as for `CS(=O)(=O)N1CCCn2nc(CNC(=O)CC3CCCC3)cc2C1`, -0.69.
`CN1CCCn2nc(C(=O)NCCCCc3ccccc3)cc2C1`: the z-score is -1.24.
As to `CCCc1cc(CNC(=O)c2ccc3c(c2)OCC(=O)N3)on1`, the z-score is 0.27.
As to `COc1ccc(NC(=O)CCN2CCN(CCO)CC2)cc1`, the z-score was -3.11.
In the case of `COc1cc(OC)c(N(C)C(=O)c2cc3c(=O)oc4ccccc4c3s2)cc1Cl` it was -1.12; in that of `CC(C)Sc1nnc(NC(=O)c2ccccc2-n2cnnc2)s1`, -0.42.
Take `Cc1cccc2nc(-c3ccc(Cl)s3)c(Nc3ccc4c(c3)OCCO4)n12`: the z-score is 0.38.
In the case of `CN1C(=O)c2[nH]nc(-c3ccc(F)cc3)c2C1c1ccccn1` (centres undefined) it was 0.33; in that of `CCCN1CCN(CCCNC(=O)Cn2nc(CC)n3c(cc4occc43)c2=O)CC1`, 0.72; in that of `CCN1CCc2nc3sc(C(=O)Nc4ccccc4OC(F)(F)F)c(N)c3cc2C1`, -0.04.
Take `COc1ccc(CNC(=O)c2cc3c(s2)-c2ccccc2OC3)cc1`: the z-score is 0.73.
For the compound `Cc1nc(C2CCN(S(=O)(=O)CCC3CCS(=O)(=O)C3)CC2)no1` (centres undefined), the z-score was 0.66.
As for `Cc1ccc(Nc2c(-c3ccc(C)cc3)nc3cnccn23)cc1`, the figure is -1.25.
As for `CCCn1nccc1S(=O)(=O)NCc1csc(-c2cnccn2)n1`, the figure is -1.08.
As to `Cc1ccc2oc3c(c(=O)c2c1)C(c1ccc(O)cc1)N(Cc1ccc2c(c1)OCO2)C3=O` (centres undefined), the z-score is -1.07.
Turning to `CSc1ncc(Cl)c(C(=O)Nc2ccc(S(=O)(=O)N3CCCC(C)C3)cc2)n1` (centres undefined), the z-score is 0.
Consider `C#CC(C)(CC)NC(=O)Cn1nnc(-c2ccc(OCc3c(F)cccc3Cl)cc2)n1` (centres undefined), for which the z-score was 0.9.
As for `Cn1c(=O)c2sccc2n2c(CCC(=O)NCc3ccccc3Cl)nnc12`, the z-score is -0.54.
Take `Cc1ccc(C(=O)Nc2ccccc2F)cc1S(=O)(=O)N1CCOCC1`: the z-score was -1.43.
`COC(=O)c1c(NC(=O)c2cc(=O)c3c(C)cc(C)cc3o2)sc2c1CCCC2`: the z-score was -1.12.
In the case of `Cc1[nH]c(=O)[nH]c(=O)c1CC(=O)NCc1ccc(-c2ncon2)cc1` it was -1.58; in that of `COc1cc(NC(=O)CCNC(=O)Cn2ccc3ccccc3c2=O)cc(OC)c1OC`, 0.24; in that of `Cc1nc2c(-c3ccccc3)c(C)nn2c(C)c1CCC(=O)NCCc1ccccc1`, -0.95.
In the case of `Cc1cc(OCC(=O)Nc2ncn[nH]2)c(C)c(C)c1Br` it was 0.56; in that of `Cc1ccc(S(=O)(=O)N2CCCC(C(=O)CCc3ccccc3)C2)s1` (centres undefined), -1.15.
On to `CN(CCNC(=O)CN1CCCC(c2ccccc2)C1)S(C)(=O)=O` (centres undefined), for which the z-score was 0.17.
As for `COCCN(CCOC)C(=O)c1ccc(-c2ncccc2Cl)cc1`, the z-score was 0.44.
As for `COc1cc(Br)cc2cc(S(=O)(=O)c3ccccc3)c(=O)oc12`, the figure is -0.19; as for `CCOc1ccccc1C(=O)NC1(C(F)(F)F)NC(=O)N(CCc2ccc(OC)c(OC)c2)C1=O` (centres undefined), -3.27; as for `CC(=O)c1ccc(N2CCN(c3nc4c(S(=O)(=O)c5ccccc5)nnn4c4ccc(Cl)cc34)CC2)cc1`, 0.23.
Consider `CCOC(=O)c1ccc(NC(=O)CC2C(=O)N(c3cccc(OC)c3)C(=O)N2C2CCCCC2)cc1` (centres undefined), for which the z-score is -0.28.
In the case of `COc1ccc(NC(=O)CSc2nc3ncccc3[nH]2)c(OC)c1`, the z-score is 1.38.
In the case of `CCCSc1ncc(Cl)c(C(=O)Nc2c(C(=O)Nc3ccccc3)oc3ccccc23)n1` it was -0.41.
As for `O=C(NC1CCCC1Cc1ccc(F)cc1)c1cccc(=O)[nH]1` (centres undefined), the figure is 0.15; as for `COc1ccccc1CNC(=O)Cn1nccc1C1CCCNC1` (centres undefined), 0; as for `CN(C)C1CN(Cc2cnc(-c3ccc(Cl)cc3)nc2)CC1O` (centres undefined), -0.39.
Take `O=C(NC1CCCCC1)c1ccc2c(c1)N(Cc1ccc(Cl)cc1)C(=O)c1ccccc1S2=O` (centres undefined): the z-score is 0.06.
As for `CC(=O)c1c(C)n(S(=O)(=O)c2ccc(Cl)cc2)c2ccc(NS(=O)(=O)c3ccc(Cl)cc3)cc12`, the z-score is -0.71.
For the compound `CCC(C)C(N)C1=NC(C(=O)NC(CC(C)C)C(=O)NC(CCC(=O)O)C(=O)NC(C(=O)NCCCCC2NC(=O)C(CC(N)=O)NC(=O)C(CC(=O)O)NC(=O)C(Cc3cnc[nH]3)NC(=O)C(Cc3ccccc3)NC(=O)C(C(C)CC)NC(=O)C(CCCN)NC2=O)C(C)CC)CS1` (stereo not drawn) (cyclo(DNK([Ile-Glu-Leu-X1])[Orn]IFH); configuration not given here), the z-score was -0.77.
In the case of `CCc1ccc(NC(=O)CN2C(=O)C(c3ccccc3)=NC23CCCCCC3)cc1`, the z-score was -1.83.
`CCCOc1ccc(CNC(=O)C2CCN(c3nn4c(=O)cc(C)nc4s3)CC2)cc1`: the z-score was 0.43.
Turning to `COc1ccc(CNc2nc(-c3ccc(Cl)cc3)nn2S(=O)(=O)c2ccc(C)cc2)cc1`, the z-score is -1.03.
As for `COc1ccc(CNc2nc(-c3ccccc3)nn2C(=O)c2ccccc2OC)cc1`, the figure is 0.5; as for `CC(C)(C)NC(=O)CSc1nc(-c2ccc(F)cc2)cc(C(F)(F)F)n1`, -1.55.
With `COc1cccc(Cn2c(SCc3ccc(C(=O)N4CCCCC4)cc3)nc3ccncc32)c1`, the z-score is -4.02.
As for `COc1ccccc1-c1cc(C(F)(F)F)nc(S(=O)(=O)CCCC(=O)Nc2ccc(F)cc2F)n1`, the figure is -0.87; as for `COc1ccc(CNC(=O)Cc2coc3ccc(C(C)C)cc23)cc1`, -1.14.
`Cc1ccc(OCC(=O)NC(c2ccc3c(c2)CCO3)C2CC(O)C2)cc1` (centres undefined): the z-score is 0.72.
`CCn1c(C(=O)Nc2cc(Cl)ccc2C)cc2sc(Cl)cc21`: the z-score is -0.88.
In the case of `CCNC(=O)Cn1nc(C)n2c(cc3c(OC)cccc32)c1=O` it was -1.37; in that of `Cc1ccn2c(Nc3ccc4c(c3)OCCO4)c(-c3ccc(C)s3)nc2c1`, 0.86.
`COc1ccc(-c2nc3ccccc3o2)cc1NC(=O)c1cc([N+](=O)[O-])ccc1N1CCOCC1`: the z-score was -1.81.
Consider `CCOc1ccccc1NC(=O)Cn1c(=O)n(Cc2ccco2)c(=O)c2sc3ccccc3c21`, for which the z-score was -1.53.
With `COc1cccc(-c2nc(CS(=O)(=O)CC(=O)NCCc3ccc(OC)c(OC)c3)c(C)o2)c1`, the z-score is -0.64.
As for `COCCCCCC(=O)N1CC(O)C(Cc2cnccn2)C1` (centres undefined), the z-score was 0.
In the case of `O=C1CCC2(CCCN(C(=O)c3n[nH]c4c3CCCC4)C2)CN1CC1CC1` (centres undefined) it was -0.52; in that of `CCCC(=O)Nc1cc2nn(-c3ccccc3)nc2cc1C`, -0.72; in that of `CCN(C(=O)Cn1cnc2sc(C)c(S(=O)(=O)N3CCN(c4ncccn4)CC3)c2c1=O)c1ccccc1F`, -2.69.
Regarding `COc1cccc(OCCn2c(-c3ccc(Br)cc3)nc3ccccc3c2=O)c1`, the z-score was -1.26.
Regarding `Cc1ccc(C)c(N2CCN(C(=O)CN3C(=O)COc4ccc(S(=O)(=O)N5CCCCCC5)cc43)CC2)c1`, the z-score was -0.13.
With `Cc1ccc(C(=O)Nc2ccc3[nH]c(=O)c(=O)[nH]c3c2)cc1`, the z-score is -0.29.
With `COCCNC(=O)c1cc(-c2cccc(Cl)c2)on1`, the z-score is 1.09.
In the case of `CCCc1noc(C2CCC(=O)N(Cc3ccc(Cl)cc3)C2)n1` (centres undefined) it was -0.44.
Turning to `O=C(CSc1nc(-c2cccc(F)c2)[nH]c1-c1ccccc1)Nc1ccc2c(c1)OCO2`, the z-score was -0.24.
`COc1cc(OC)c(NC(=O)c2c3c(nn2C)-c2ccccc2SC3)cc1Cl`: the z-score is 1.42.
